In PubChem BioAssay AID1053144 (Broad Institute, 2014) one finds activation data, which are given here for 34 compounds.

About 160 (4.7%) of roughly 3,400 compounds were called active.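 How the source made its calls: active means fitted curve reaches 30% activation at a concentration no higher than the top valid tested dose, luminescence rising; inconclusive means no clear call, values can overlap the other calls; inactive means signal moving opposite to the expected increase, plus the rest.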 Not all results are given here. Results with a measured potency or affinity are listed apart.

This experiment in a line: TCF/LEF reporter activation in neural progenitors – cell-based, iPS-derived NPC, luciferase, Wnt3a, cherry-pick, dose response (AID 1053144).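 Further: Wnt3a stimulus is conditioned medium from Wnt3a-transfected mouse L cells at 5% in well.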 Particulars: Wnt3a EC25, 24 h; series mostly up to 26 µM.
For `COc1ccccc1C1CC(c2cccs2)=Nc2ccccc2S1` (centres undefined), the activation entry was “inactive”. In the case of `COc1ccc2oc(C(=O)Nc3ccc(C)cn3)c(C)c2c1`, the activation entry was “inactive”. The same measure for `COc1ccc(/C=N/Nc2nc3ccccc3o2)cc1O`: “inactive”; for `COc1cc(/C=N/Nc2ccccn2)ccc1O`: “inactive”; for `Nc1[nH]n(-c2ccccc2)c(=O)c1N=Nc1ccccc1[N+](=O)[O-]`: “inactive”. Turning to `COCCNC(=O)c1ccc2c(Cl)c3c(nc2c1)CCC3`, the activation entry was “inactive”. Turning to `CCOC(=O)c1c(C)[nH]c(C(=O)OCC(=O)c2ccccc2)c1C`, the activation entry is “inactive”. Turning to `CCOC(=O)c1c(C)[nH]c(C(=O)OCc2ccccc2)c1C`, the activation result was “inactive”. The same measure for `CCOC(=O)N1CCC(N2CCCC(C(=O)c3cc(F)ccc3OC)C2)CC1` (centres undefined): “inactive”; for `COc1ccc(N2CCN(c3ccc(NC(=O)/C=C\C(=O)O)cc3)CC2)cc1`: “inactive”; for `Cc1ccc(-c2nn(-c3ccccc3)cc2C=O)o1`: “inactive”. In the case of `O=C(NCc1cccnc1)C(=O)Nc1nc2ccccc2s1`, the activation result is “inactive”. The same measure for `OCC1(CCOc2ccccc2)CCN(Cc2ccccc2C(F)(F)F)CC1`: “inactive”; for `Nc1ccc2nc(NC(=O)C3CCCCC3)sc2c1`: “inactive”. The same measure for `Cc1cc(/C=N/NC(=O)c2ccccc2F)c(C)n1-c1ccccc1`: “inactive”; for `COc1ccc(CN2C(=O)c3cccc4cccc(c34)C2=O)cc1`: “inactive”. The same measure for `COc1ccc(N2C(=O)c3ccccc3C2O)cc1` (centres undefined): “inactive”; for `O=C(c1cc2cc(F)ccc2[nH]1)N1CCc2ccccc21`: “inactive”; for `Cc1ccc(-c2nc3ccsc3c(=O)o2)cc1`: “inactive”.

For the compound `Cc1ccnc2ccc(-c3nc4ccccc4o3)cc12`, the activation entry was “inactive”. To `COc1ccc(C2CC(=O)N(C)c3ccccc3S2)cc1OC` (centres undefined) belongs “inactive”; to `Clc1cccc(-c2ccc3ncnc(NCc4cccs4)c3c2)c1`, “inactive”. As for `O=c1cc(-c2ccc3c(c2)OCCO3)oc2ccc(Cl)cc12`, the activation entry was “inactive”. To `O=c1cc(-c2ccccc2)oc2ccc(Cl)cc12` belongs “inactive”; to `C/C(=N/NC(=O)c1ccco1)c1ccc(NC(=O)c2ccc(F)cc2)cc1`, “inactive”. To `Cc1ccccc1-c1nnc(-c2cccc3ccccc23)o1` belongs “inactive”. To `Cc1cccc(-c2nnc(-c3cccc4ccccc34)o2)c1` belongs “inactive”; to `Nc1ccc(-c2nnc(-c3ccc(N)cc3)o2)cc1`, “inactive”; to `Cc1ccc(NC(=O)N2CCC(c3ccccc3)C2)cc1C` (centres undefined), “inactive”. With `CCc1cc(C(=O)Cc2nc3ccccc3[nH]2)c(O)cc1O`, the activation entry was “inactive”. To `O=C(Cc1nc2ccccc2[nH]c1=O)c1ccccc1` belongs “inactive”; to `CCc1ccc(C(=O)COC(=O)c2ccccc2OC)cc1`, “inactive”. The same measure for `COc1ccc(-c2nnc(SCC(=O)Nc3cccc(Cl)c3)o2)cc1`: “inactive”; for `COc1ccc(-c2nnc(SCC(C)C)o2)cc1`: “inactive”.
